Only some compounds are listed: those with a hit (about 5.3% of all), similar ones and a draw of the others.
15-hLO-2 inh: inhibitors of human 15-lipoxygenase 2 (ALOX15B); O15296; purified 15hLO-2, xylenol orange hydroperoxide absorbance; Potency, µM (highest dose often 57.1 µM), usual class: inhibitors; actives 0.56% (n = 110,000); AID 881; further: nearly all actives have a fitted effect of over 60% in size
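Purified human 15hLO-2 (50 nM) preincubated 15 min with compound, then 45 uM arachidonic acid for 90 min at RT in 25 mM Hepes pH 7.5, 0.01% Triton X-100. Hydroperoxide detected by Fe-xylenol orange; 573/405 nm absorbance ratio.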
IMPase Li inh: membrane-permeable IMPase blocker, potentiated with lithium; actives 0.35% (n = 210,000); Potency, µM (highest dose often 59.4 µM), hits mostly inhibitors; CHO-M1 cells, IP1 TR-FRET (IP-One), carbachol + lithium; AID 1457;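 further: IP1 builds up when IMPase is blocked and the TR-FRET signal falls; nearly all actives have a fitted effect of over 50% in size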
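Steps: plate 2000 CHO-M1 cells per well and culture 16–30 h; add compound and lithium; incubate 30 min, 37C; add d2-IP1 tracer and Eu cryptate anti-IP1 antibody in lysis buffer; read after 10 min at room temperature.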
ALOX12 inhib: inhibitors of human 12-lipoxygenase (ALOX12). P18054. purified 12-hLO, xylenol orange hydroperoxide absorbance. Potency, µM (top dose mostly 57.1 µM), hits mostly inhibitors. actives 0.12% (n = 150,000). AID 1452; further: nearly all actives have a fitted effect of over 55% in size
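Purified human 12hLO (150 nM final) was preincubated with compounds for 15 min at room temperature in 25 mM Hepes pH 7.0, 0.01% Triton X-100, then reacted with 40 uM arachidonic acid for 30 min. Hydroperoxide was detected with ferrous iron/xylenol orange.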
IMPase inh: IMPase inhibition in cells | 120,000 tested, under 10 active | inhibition (IP1 accumulation), % at 46.1 µM | CHO-M1 cells, IP1 accumulation, HTRF TR-FRET ratio | AID 901; active means well fitted curve in the direction sought with a large enough effect in the signal ratio, not every such curve was filed as active; inconclusive means small, poorly fitted or top-dose-only effect, or a change in a side signal; inactive means no such curve, though single readings can be large or run the other way; the % refers to the signal ratio;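 further: cells stimulated with carbachol in lithium chloride buffer; higher means more IMPase inhibition seen as more IP1 and lower FRET ratio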
Target sequence (P97697 whole entry, looked up): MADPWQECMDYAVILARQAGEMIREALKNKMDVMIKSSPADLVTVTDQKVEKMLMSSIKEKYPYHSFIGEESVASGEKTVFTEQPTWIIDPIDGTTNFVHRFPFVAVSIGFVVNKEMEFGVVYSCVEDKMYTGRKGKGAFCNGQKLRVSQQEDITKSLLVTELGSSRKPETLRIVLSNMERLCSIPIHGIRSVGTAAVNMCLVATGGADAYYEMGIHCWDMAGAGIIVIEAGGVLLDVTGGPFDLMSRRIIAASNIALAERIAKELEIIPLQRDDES
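CHO-M1 cells (CHO stably expressing M1 receptor), compound up to 46 uM final, stimulated with carbachol (50 uM as added) in buffer with 50mM LiCl, pH 7.4, 30 min at 37C. Cytosolic IP1 read by TR-FRET; AC50 from Hill fits.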
PNC assembly inh: blocks assembly of the perinucleolar compartment; PC3M PTB-GFP, PNC prevalence imaging, 16 h; hits give low values; activity change (PNC), negative = inhibition, % at 10 µM; actives 3.1% (n = 140,000); AID 2417;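 active means readout at or below -70, meaning at least 70% loss of cells showing the perinucleolar compartment, a nuclear body marking cancer cells; inconclusive means readout between -30 and a set limit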
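Compounds are pinned in duplicate onto adhered PC3M cells stably expressing GFP-tagged PTB and incubated 16 h at 37 C. Cells are then fixed, nuclei stained with Hoechst, and PNC-positive cells counted.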
HPGD inh: inhibitors of human 15-hydroxyprostaglandin dehydrogenase (HPGD); P15428; purified HPGD, NADH fluorescence kinetic, PGE2 substrate; Potency, µM, most hits filed as inhibitors; actives 4.3% (n = 150,000); AID 894; active means well fitted inhibition curve with a large enough effect, not every such curve was filed as active; inconclusive means small, poorly fitted or top-dose-only effect, or another doubt; inactive means no such curve, though single readings can be large or run the other way
Target sequence (P15428 whole entry, looked up): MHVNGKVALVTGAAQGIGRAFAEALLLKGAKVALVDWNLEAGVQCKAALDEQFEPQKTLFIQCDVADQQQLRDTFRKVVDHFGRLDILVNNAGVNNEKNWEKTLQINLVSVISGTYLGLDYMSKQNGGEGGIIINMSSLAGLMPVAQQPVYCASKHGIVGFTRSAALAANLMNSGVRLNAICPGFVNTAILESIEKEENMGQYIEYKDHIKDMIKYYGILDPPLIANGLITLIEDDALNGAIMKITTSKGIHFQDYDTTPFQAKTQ
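20 nM HPGD preincubated 15 min at room temperature with compound in 50 mM Tris-HCl pH 8, 0.01% Tween 20. Started with 1 mM NAD+ and 30 uM prostaglandin E2; NADH fluorescence (360/450 nm) read 5 times over 30-s intervals, last minus first.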
Numbers stand for hits; n = inactive; u = inconclusive; x = no result given; [ ] = another dose, or the depositor's remark. Unless noted, the call rests on the fitted dose curve; in most records, active means well fitted curve in the direction sought with a large enough effect; inconclusive means small, poorly fitted or top-dose-only effect, or another doubt; inactive means no such curve, though single readings can be large; an effect the other way counts as inactive or inconclusive.

SMILES	15-hLO-2 inh	IMPase Li inh	ALOX12 inhib	IMPase inh	PNC assembly inh	HPGD inh
CC(C)(C)c1nnc2sc(SCC(=O)c3ccc(Cl)cc3)nn2c1=O	n	n	n	n	n	28.2µM
CCCOc1ccc(NC(=O)CC2C(=O)N(CC)C(=S)N2CCNC(C)=O)cc1 (stereo not drawn)	x	n	n	x	-113.4	n
CCC(CC)C(=O)Nc1cc([N+](=O)[O-])ccc1Cl	x	n	n	x	-116	n
CCOc1cc2[nH]c(=O)n(CCCC(=O)NCc3ccco3)c(=O)c2cc1OCC	n	n	n	n	n	n
Cc1ccc2nc(SCC(=O)NCc3ccco3)c(C#N)cc2c1	n[2.29 µM]	u	n	u	n	7.9µM
Cc1cc2c(=O)n(Cc3ccco3)c(SCC(=O)c3ccc(Cl)s3)nc2s1	n	n	u	n	u	28µM
COc1ccc(CCNC(=O)Cn2cnc3c(nnn3Cc3ccccc3F)c2=O)cc1OC	x	n	n	n	-119	n
Cc1ccc(NC(=O)CNC(=O)c2cccs2)cc1S(=O)(=O)Nc1ccc(Cl)cc1	x	n	n	x	-112.8	n
O=C(CCCCl)Oc1ccc2cc(-c3ccc4ccccc4n3)c(=O)oc2c1	x	n	n	x	n	u
Cc1cccn2c(=O)c(/C=C(\C#N)C(=O)NCc3ccco3)c(N3CCCC(C)C3)nc12 (stereo not drawn)	x	n	n	n	u	15.8µM
O=C(c1ccc(-c2ccccc2)cc1)N1CCN(c2ccccn2)CC1	x	n	x	x	x	x
CC(C)(C)c1ccc(C(=O)NC(=S)Nc2ccc(N3CCOCC3)cc2)cc1	x	n	n	x	-123	n
CC1=C/C(=C\c2ccc(Br)o2)C(=O)O1	x	n	n	n	u	n
CC1(C)CC(=O)C(Sc2ccccc2[N+](=O)[O-])=C(O)C1	x	n	n	x	-83.2	u
CCN(CC(=O)NC1CCS(=O)(=O)C1)S(=O)(=O)c1ccc(C)c(C)c1 (stereo not drawn)	x	n	n	x	n	n
COc1ccc(-n2nc(N)c(C(N)=O)n2)cc1	x	n	x	x	x	x
COc1cc(NS(=O)(=O)c2ccc(C)cc2)c2ncccc2c1	x	n	n	n	-100	u
CCOC(=O)c1sc(NCC2CCCO2)nc1C (stereo not drawn)	n	n	n	n	n	13µM
O=C(/C=C/c1ccco1)Nc1sc2c(c1C(=O)O)CCC2	n	n	n	n	n	n
CC(C)C[C@@H](CC(=O)N[C@@H](CCC(=O)O)CC(=O)O)NC(=O)[C@@H]1CNCC[C@H]1NC(=O)C[C@@H](NC(=O)C[C@H](Cc1c[nH]c2ccccc12)NC(=O)[C@@H]1CNCC[C@H]1N)C(C)C	x	n	n	x	x	n
Brc1cccc(-c2nnc3n2CCCCC3)c1	n	n	n	n	n	6.3µM
Oc1cccc(C=NCc2ccccc2)c1O	u	n	n	n	n	16µM
C/C=C/CSc1nc2c(c(=O)[nH]c(=O)n2C)n1Cc1ccc(C)cc1	n	n	n	n	n	18µM
CCOc1ccc(NC(=S)N2CCN(CCN3C(=O)c4cccc5cccc(c45)C3=O)CC2)cc1	x	n	x	x	x	x
Cc1ccc2cc(C#N)c(SCC(=O)NNC(=O)Cc3ccccc3)nc2c1	x	13µM	n	x	n	n
SMILES	15-hLO-2 inh	IMPase Li inh	ALOX12 inhib	IMPase inh	PNC assembly inh	HPGD inh
CC(=O)c1c(C)[nH]c(C(=O)CN2C(=O)NC(C)(c3ccc(C)cc3)C2=O)c1C (stereo not drawn)	x	n	x	x	x	x
CCOC(=O)CSc1nnc(-c2ccoc2C)n1-c1ccc(C)cc1	x	n	n	n	-100	n
CCOC(=O)c1c(N)sc(C)c1-c1ccccc1	u	n	n[0.00818 µM]	x	x	25µM
CS(=O)(=O)N(CC(=O)O)Cc1ccccc1	n[11.4 µM]	n	n[11.4 µM]	x	x	n
O=C(Nc1sc2c(c1C(=O)O)CCC2)c1cccs1	n	n	n	u	n	25.1µM
Cc1cc(Cl)ccc1NC(=S)NCCN1CCOCC1	x	n	n	x	n	n
Cc1nn(-c2ccccn2)c(C)c1Oc1ccccc1O	n	n	n	n	n	14.1µM
O=C1OC(c2ccco2)=N/C1=C\c1ccc(-c2cccc(C(F)(F)F)c2)o1	x	n	n	x	u	n
CCOc1ccc(Nc2nc3cc(S(=O)(=O)N(CC)CC)ccc3o2)cc1	n	n	n	n	n	3.55µM
Cc1cc(=O)[nH]c(SCc2nc3ccc([N+](=O)[O-])cc3[nH]2)n1	x	n	n	x	u	u
CCOC(=O)c1cc(-c2cc3ccccc3o2)nc2c1c(=O)[nH]c(=O)n2CCOC	u	10µM	n	n	n	u
Cc1cccc(CNc2ncnc3ccc(-c4c(C)noc4C)cc23)c1	n	n	n	x	x	12.6µM
O=C(NN1CCOCC1)c1cc(S(=O)(=O)Nc2cccc(C(F)(F)F)c2)ccc1Cl	x	x	n	n	-98	x
O=c1c2ccccc2nc(SCc2cc([N+](=O)[O-])cc3c2OCOC3)n1-c1ccccc1	x	n	n	x	-92.1	n
COc1cc(OC)cc(-c2n[nH]c(=S)n2-c2ccc3c(c2)OCO3)c1	x	n	n	x	-104	25µM
O=C(NCCOc1ccccc1)O[C@@H]1C(=O)c2cc(Br)ccc2O[C@H]1c1ccc2c(c1)OCO2	x	n	x	x	x	n
C=C(CCC12O[C@H](C(=O)O)[C@@](O)(C(=O)O)[C@](C(=O)O)(O1)[C@H](OC(=O)/C=C/[C@@H](C)C[C@@H](C)CC)[C@H]2O)[C@@H](OC(C)=O)[C@H](C)Cc1ccccc1	n[0.0915 µM]	n	n[0.00818 µM]	x	x	n
CCC(=O)N1CCc2cc(S(=O)(=O)NCCCOC)ccc21	n	n	n	n	n	28µM
COc1cc(Cc2ccc(N)c(OC)c2)ccc1N	x	n	n	x	-113	n
O=C(NNC(=O)c1cc(OCC(F)(F)F)ccc1OCC(F)(F)F)c1cccc(C(F)(F)F)c1	n[11.4 µM]	n	n	n[1.84 µM]	-84.2	n
Cc1ccc(C(=O)Oc2oc(-c3ccccc3)nc2C=Nc2ccc(N(C)C)cc2)cc1	x	n	n	x	u	n
CC(=O)c1cc(F)c(N2CCN(C(=O)COc3ccc(F)cc3)CC2)cc1C	x	n	n	n	-100	n
CCOC(=O)c1cnc(SCC(=O)Nc2nc(C)c(C)s2)nc1N	n	n	n	u	u	n
CC1CCN(c2nc3ccc(C(=O)N4CCN(Cc5ccccc5)CC4)cc3s2)CC1	n	n	n	n	u	14µM
CCOC(=O)c1c(CC(C)C)csc1NC(=O)CCl	n	n	n	n	n	n
CCOC(=O)N1CCN(C(=O)c2ccc3nc(N4CCC(C)CC4)sc3c2)CC1	n	n	n	n	n	u
Cc1ccc2cc(C#N)c(SCC(=O)NCc3ccco3)nc2c1	n	n	n	n	-82	n

Compound activity deposited in PubChem by National Center for Advancing Translational Sciences (NCATS).
